According to PubChem BioAssay AID693 (University of Pittsburgh Molecular Library Screening Center, 2007):
Out of some 97,000 compounds screened, about 130 (0.13%) were called active. This excerpt belongs to a sample that is enriched for actives. Unmarked numbers belong to inactive results. Cut-off read from the data, not from the text of the source: active = inhibition above about 34% (passing the limit was not always enough); inactive = the rest.

Each compound was assayed against Serine/threonine-protein kinase PLK1 (Homo sapiens) (UniProt P53350) (assay: blockers of phosphopeptide binding to Plk1 PBD – biochemical, fluorescence polarization, primary screen (AID 693)). Settings: stronger effect = higher value,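 tested at about 20 µM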.
Serine/threonine-protein kinase PLK1 (Homo sapiens), sequence (P53350 whole entry, looked up): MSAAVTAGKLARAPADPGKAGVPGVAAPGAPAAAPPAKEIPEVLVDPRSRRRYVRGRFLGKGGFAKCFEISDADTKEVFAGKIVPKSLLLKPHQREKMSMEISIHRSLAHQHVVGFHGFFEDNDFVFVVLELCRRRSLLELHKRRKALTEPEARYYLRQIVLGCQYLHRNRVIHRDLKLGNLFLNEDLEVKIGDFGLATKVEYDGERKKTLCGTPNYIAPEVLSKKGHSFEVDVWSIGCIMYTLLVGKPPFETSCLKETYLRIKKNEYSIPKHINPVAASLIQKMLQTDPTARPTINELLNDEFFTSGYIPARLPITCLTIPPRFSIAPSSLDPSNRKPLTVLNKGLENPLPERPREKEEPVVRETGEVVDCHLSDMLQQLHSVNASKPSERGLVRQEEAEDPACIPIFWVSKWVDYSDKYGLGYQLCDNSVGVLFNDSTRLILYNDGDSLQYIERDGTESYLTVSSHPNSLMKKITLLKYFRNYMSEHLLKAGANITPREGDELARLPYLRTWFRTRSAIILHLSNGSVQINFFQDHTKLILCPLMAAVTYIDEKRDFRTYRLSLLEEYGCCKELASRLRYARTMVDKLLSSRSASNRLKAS
`Cc1cnc(NC(=O)C2CCCC2)s1` gave an inhibition of -23.2%.
Compound `COCCCNCC(=O)Nc1sc(C)c(C)c1C(=O)OC` has an inhibition of -27.8%.
For `O=C(N/N=C/c1ccc(O)cc1)/C(=C/c1ccc([N+](=O)[O-])cc1)NC(=O)c1ccccc1`, the inhibition was -6.05%.
Work on `CC1(C)Cc2cccc(OCC(N)=O)c2O1` yielded an inhibition of 0.26%.
In the case of `O=C(CCN1CCc2ccccc2C(O)(c2ccccc2)C1)c1ccc2c(c1)OCCO2` (configuration not stated), the inhibition is reported as 16.3%.
`Cc1nn(CCOc2ccccc2)c(=O)n1-c1ccccc1F` was tested, and the inhibition was 8.4%.
`CC(=NCc1ccco1)c1c(C(F)(F)F)[nH]n(-c2nc3ccccc3s2)c1=O` gave an inhibition of 9.65%.
Work on `O=C(N/N=C/c1ccsc1)c1cc(O)cc(O)c1` yielded an inhibition of -12.8%.
Work on `COC(=O)c1ccc(OCC(=O)NC(C)(C)C)cc1` yielded an inhibition of 5.58%.
Compound `COCCOC(=O)c1sc(=S)n(CCOC)c1N` has an inhibition of -9.37%.
Compound `O=C(CSCc1ccccc1Cl)NNC(=O)c1ccccc1` has an inhibition of -5.03%.
In the case of `O=c1c([N+](=O)[O-])cc(C(F)(F)F)cn1Cc1cccc(Cl)c1`, the inhibition is reported as 2.97%.
Compound `CC(C)CCNC(=O)Cn1c(=O)oc2cc(S(=O)(=O)N3CC(C)CC(C)C3)ccc21` (configuration not stated) has an inhibition of -16.6%.
With `O=C(OCc1cn(-c2ccc(Cl)c(Cl)c2)nn1)c1ccccc1Cl` the inhibition was 1.36%.
In the case of `COc1ccc(S(=O)(=O)Nc2ccc3oc(C)c(C(C)=O)c3c2)cc1`, the inhibition is reported as -17.3%.
For `CCOc1cc(CNCCN(C)C)c(Cl)cc1OCC(=O)NCCc1ccccc1`, the inhibition was 9.84%.
With `CCOC(=O)N1CCN(C(=O)COc2ccc(Cl)cc2C)CC1` the inhibition was -13.2%.
`O=C(c1ccc(Cl)cc1)c1cnc(Nc2ccccc2)s1` was tested, and the inhibition was -14.3%.
`COc1ccccc1NC(=O)CC(NCCN(C)C)C(=O)O` (configuration not stated) gave an inhibition of 0.85%.
For `COc1cc(C(=O)N2CCN(C/C=C/c3ccccc3)CC2)cc(OC)c1C`, the inhibition was -11.1%.
In the case of `CCC(c1nnnn1C(C)(C)C)N(Cc1cc2cccc(C)c2n2nnnc12)C1CCCC1` (configuration not stated), the inhibition is reported as -13.2%.
Compound `CC(=O)c1ccc2c(ccc3ccccc32)c1` has an inhibition of -3.5%.
Work on `O=S(=O)(NCC1OCCc2ccccc21)c1ccccc1` (configuration not stated) yielded an inhibition of -4.11%.
Compound `COC(=O)c1nc2ccccc2s1` has an inhibition of -0.85%.
`COc1ccc(Nc2oc(-c3ccccc3Cl)nc2C#N)cc1` was tested, and the inhibition was 42.4% (active).
For `CC(C)(C)C(=O)Nc1ccc(C(=O)N/N=C/c2ccccc2OC(=O)c2ccc(Cl)cc2Cl)cc1`, the inhibition was 44.2%.
Work on `O=C(Nc1ccccc1-c1nnn(CC(=O)N2CCCc3ccccc32)n1)c1cccc(Cl)c1` yielded an inhibition of -7.34%.
`COc1ccc(S(=O)(=O)NCc2ccc(C(=O)N(C)Cc3ccco3)cc2)cc1` was tested, and the inhibition was -4.97%.
For `CCCCCN1CC(O)=C(c2ccccc2)C1=N`, the inhibition was -1.22%.
Compound `CCOc1cc(/C=C2/N=C(c3ccc(C(C)(C)C)cc3)OC2=O)cc(Cl)c1OS(C)(=O)=O` has an inhibition of -6.59%.
Compound `O=C(CCc1ccccc1)NCc1cccnc1` has an inhibition of 22.9%.
Compound `C/C(=N\NC(=O)c1ccccc1C)c1ccc(N2CCOCC2)cc1` has an inhibition of -3.42%.
In the case of `CCCCCCC(=O)Nc1nc(C)c(-c2csc(Nc3cccc(OC)c3)n2)s1`, the inhibition is reported as -14.7%.
`O=C(COC(=O)c1ccccc1SCC(=O)NC1CCCCC1)NC1CCCCC1` gave an inhibition of 45.4%.
Compound `O=C(Nc1ccccc1)OCc1cn(-c2ccc(Cl)cc2)nn1` has an inhibition of 6.75%.
Work on `Cc1nnc(SCC(=O)N/N=C/c2cn(-c3ccccc3)nc2-c2ccc(F)cc2)n1-c1ccccc1` yielded an inhibition of -7.66%.
In the case of `CN(C)c1ccnc(Oc2ccc(F)cc2)c1C#N`, the inhibition is reported as -3.95%.
`O=C1CC(C(F)(F)C(F)(F)C(F)(F)C(F)(F)F)=Nc2ccccc2N1` showed an inhibition of 5.5%.
`O=C(CCc1ccc(S(=O)(=O)NC2CCCCC2)cc1)NCc1ccccc1` showed an inhibition of 10.4%.
`CCC(C)(C)c1ccc(Oc2ccc(NC(=O)COC(=O)C3=COCCO3)cc2)cc1` gave an inhibition of 1.77%.
`CCOC(=O)C1(S(=O)(=O)c2ccc(Cl)cc2)CCN(Cc2ccccc2)CC1` gave an inhibition of -3.07%.
For `C/C(=N\NC(=O)Cc1ccc(Cl)cc1)c1ccccn1`, the inhibition was 4.4%.
`COc1ccccc1-c1n[nH]c2c1[C@H](C)CC[C@H]2C(C)C` was tested, and the inhibition was -16.8%.
In the case of `COc1ccc(C(C)=O)cc1CN1C(=O)NC2(CCCCC2C)C1=O` (configuration not stated), the inhibition is reported as 3.66%.
`O=C(NC1CCCC1)C(c1ccccn1)N(C(=O)c1csnn1)C1CCCC1` (configuration not stated) gave an inhibition of -11.5%.
`Cn1c(Cc2cccc3ccccc23)nnc1SCC(=O)N1CCN(c2cccc(Cl)c2)CC1` showed an inhibition of 23.1%.
With `O=c1c2ccccc2nc2n1C(CSc1ccc(Cl)cc1)CN2` (configuration not stated) the inhibition was 23.7%.
`CCOC(=O)c1c(-c2ccccc2)csc1NC(=S)NC(=O)c1ccccc1` gave an inhibition of 12%.
In the case of `Cc1nc2ccccc2c(-c2ccccc2)c1C(=O)c1ccccc1`, the inhibition is reported as -0.63%.
`COc1ccc(CCNC(=S)NC(=O)/C=C/c2ccc(C)cc2)cc1OC` was tested, and the inhibition was -11.8%.
Compound `CC1CCC(N2CC(=O)N(Cc3ccc4c(c3)OCO4)C(c3ccc(F)cc3)C2=O)CC1` (configuration not stated) has an inhibition of -19%.
Work on `Cc1ccc(C2NC(=S)NC3=C2N2CCC3CC2)cc1` (configuration not stated) yielded an inhibition of 3.93%.
`COc1cc(C(=O)OC(C)C(=O)NCC2CCCCC2)cc(NC(=O)c2ccco2)c1OC` (configuration not stated) was tested, and the inhibition was 2.04%.
Compound `CCNc1nc(NC(C)C)nc(OCCOC(=O)c2ccccc2)n1` has an inhibition of -7.64%.
For `COc1ccc2c(Cl)c(C(=O)NCc3ccco3)sc2c1`, the inhibition was -10.8%.
Compound `O=c1c2c(nc3nc[nH]n13)CCC2` has an inhibition of 7.34%.
With `N#Cc1nc(-c2ccc(OCc3ccccc3)cc2)oc1NCCCN1CCOCC1` the inhibition was -11.4%.
With `COc1ccc(C(=O)Nc2ccc(CN3CCOCC3)cc2)cc1` the inhibition was -5.41%.
Work on `C=CCn1c(N)cc(=O)nc1SCC(=O)Nc1cccc2ccccc12` yielded an inhibition of 15.4%.
`Cc1ccc(NC(=O)COc2ccc(-n3ccnc3)cc2)cc1Cl` gave an inhibition of 2%.
In the case of `CCOC(=O)c1cc2n(c1N)-c1ccccc1C2=O`, the inhibition is reported as 45.1% (active).
`Cc1nn(Cc2ccccc2)c2c1C(c1ccccc1)C(C#N)=C(N)O2` (configuration not stated) gave an inhibition of 17%.
